m5-HT2A agonist = mouse Htr2a agonists via beta-arrestin recruitment, primary screen, cell-based, luminescence | 5-hydroxytryptamine receptor 2A (Mus musculus), P35363 | CHO-K1 mHTR2A beta-arrestin complementation; percent of 30 µM serotonin response | activation, % at 7.6 µM | 360,000 tested, 0.66% active | AID 624169, 2012;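 active = activation above a run cutoff, the mean activation of all tested compounds plus 3 SD, cut at about 14% in these data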;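 note: 0% = plate median of compound wells and 100% = 30 µM serotonin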
Target sequence (P35363 whole entry, looked up): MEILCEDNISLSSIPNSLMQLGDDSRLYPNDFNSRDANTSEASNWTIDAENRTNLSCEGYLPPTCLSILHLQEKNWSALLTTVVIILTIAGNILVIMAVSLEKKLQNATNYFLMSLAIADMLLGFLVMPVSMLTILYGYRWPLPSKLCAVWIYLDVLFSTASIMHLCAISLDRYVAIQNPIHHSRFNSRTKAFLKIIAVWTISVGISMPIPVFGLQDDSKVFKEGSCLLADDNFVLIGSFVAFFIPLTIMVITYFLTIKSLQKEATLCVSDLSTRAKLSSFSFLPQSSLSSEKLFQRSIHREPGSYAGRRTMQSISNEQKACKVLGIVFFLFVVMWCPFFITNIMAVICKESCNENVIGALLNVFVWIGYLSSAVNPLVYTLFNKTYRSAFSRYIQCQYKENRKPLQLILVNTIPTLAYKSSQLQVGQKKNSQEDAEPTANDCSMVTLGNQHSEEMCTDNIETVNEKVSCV
MOR-DOR ag = agonists of OPRM1-OPRD1 heterodimerization, primary screen, cell-based, luminescence; cells; activation, % at 9.3 µM; 340,000 tested, 0.3% active; Mu-type opioid receptor (Homo sapiens) + Delta-type opioid receptor (Homo sapiens), …; AID 504326, 2011; in the data active = activation above about 18%;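 note: 0% = vehicle-treated cells and 100% = reference agonist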
HTR5A inv ag = HTR5A inverse agonists in luminescence cell assay, primary screen, counter-screen for OPRM1-OPRD1 heterodimer inverse agonist project, full-deck HTS; 5-hydroxytryptamine receptor 5A (Homo sapiens), P47898; HTR5A cell line, inverse agonism; inhibition, % at 9.3 µM; 340,000 tested, 0.083% active; AID 504634, 2011; in the data active = inhibition mostly above about 23%, no sharp cut-off; inactive = mostly below about 18%;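 note: 0% = cells with DMSO and 100% = no-cell wells with DMSO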
OPRM1-OPRD1 inv = inverse agonists of MOR-DOR heterodimerization, primary screen, cell-based, luminescence; Mu-type opioid receptor (Homo sapiens) + Delta-type opioid receptor (Homo sapiens), …; 340,000 tested, 0.21% active; cell-based MOR-DOR heterodimer luminescence, inverse agonism; inhibition, % at 9.3 µM; in the data active = inhibition above about 22%, passing the limit was not always enough;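 note: 0% = cells with DMSO and 100% = wells without cells with DMSO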
HTR5A ag ctr = HTR5A agonists in luminescence cell assay, primary screen, counter-screen for OPRM1-OPRD1 heterodimer agonist project, full-deck HTS; 5-hydroxytryptamine receptor 5A (Homo sapiens), P47898; 340,000 tested, 0.61% active; cell-based; activation, % at 9.3 µM; in the data active = activation mostly above about 9.5%, no sharp cut-off; inactive = mostly below about 7.6%;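 note: 0% = cells with vehicle only and 100% = reference agonist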
MOR ag counter = OPRM1 agonists via beta-arrestin recruitment, confirmation, counter-screen for mouse HTR2A agonist project, cell-based, luminescence, single concentration. shares compounds with m5-HT2A agonist. U2OS OPRM1 beta-arrestin PathHunter; DMSO 0%, DAMGO 9.3 µM 100%. activation, % at 9.3 µM. 2,300 tested, 5.3% active;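 active = mean activation above the mean of DMSO-only wells plus 3 SD, cut at about 0.5% in these data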
m5-HT2A ag conf = mouse HTR2A agonists, beta-arrestin recruitment, confirmation, cell-based, luminescence, CHO-K1 PathHunter, triplicate | shares compounds with m5-HT2A agonist | DMSO 0%, 30 µM serotonin 100% | activation, % at 7.6 µM | 2,300 tested, 19% active | AID 624381, 2012;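 active = mean activation across triplicates above the hit threshold derived in the original primary screen, cut at about 15% in these data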
An asterisk follows results filed as active; / = no result given. The list is not random: actives were taken first. Their share in the collection is about 1.6%.

SMILES | m5-HT2A agonist | MOR-DOR ag | HTR5A inv ag | OPRM1-OPRD1 inv | HTR5A ag ctr | MOR ag counter | m5-HT2A ag conf
BrC(/C=N/N1CCN(Cc2ccccc2)CC1)=C/c1ccccc1 | 23.6* | 3.5 | -4.9 | -17.9 | 2.7 | -0.5 | 0.0
O=C1NC(=O)C(Cc2cccc(Oc3ccccc3)c2)S1 (stereo not drawn) | 15.0* | -3.0 | 15.2 | 16.6 | -3.9 | -0.6 | 0.3
Cc1cc(C)c(C)c(Cn2c(CO)nc3ccccc32)c1C | 14.9* | 1.4 | -0.9 | -7.8 | 9.9 | -0.1 | -1.4
Nc1nc2ccccc2cc1C(=O)NCc1cccs1 | 1.5 | / | / | / | / | / | /
CCOCCCNC(=O)C1(O)c2cc(Br)ccc2NC(=O)N1c1ccc(CC)cc1 (stereo not drawn) | 17.5* | -1.7 | -26.4 | 8.8 | 7.2 | -0.3 | -1.4
O=C(COC(=O)CNC(=O)c1cccc([N+](=O)[O-])c1)Nc1cccc(S(=O)(=O)N2CCCC2)c1 | -1.8 | 1.3 | 20.9 | -7.4 | 6.8 | / | /
COc1cc(Cl)c(NS(=O)(=O)c2cc3[nH]c(=O)c(=O)[nH]c3cc2C)c(OC)c1 | -1.4 | 0.1 | 13.9 | -0.7 | -5.3 | / | /
Cc1nc(NC(=O)c2ccco2)sc1C(=O)O | 18.6* | -2.5 | -21.1 | 15.6 | 4.6 | -0.7 | -3.2
O=C(CN1C(=O)C2C3C=CC(C3)C2C1=O)OCC(=O)c1ccc(Cl)cc1 (stereo not drawn) | 0.7 | -4.2 | 8.3 | 21.5 | -3.5 | / | /
COc1ccc(Cl)cc1Nc1nc(C)nc2c1nnn2Cc1ccccc1 | 0.5 | 5.2 | -24.3 | -26.6 | -3.8 | / | /
CCCc1cc(NCCCN2CCOCC2)n2c(nc3ccccc32)c1C#N | 31.8* | -0.7 | -9.0 | 3.9 | 3.2 | 0.1 | 0.2
CC1CC(C)CN(C(=O)c2ccc(C(=O)c3ccccc3)cc2)C1 (stereo not drawn) | -4.4 | 0.3 | 2.4 | -1.3 | -2.7 | / | /
CC(Oc1ccc([N+](=O)[O-])cc1)C(=O)NCC1CCCO1 (stereo not drawn) | 0.7 | -1.5 | 0.7 | 7.7 | -0.3 | / | /
CCOC(=O)c1cccnc1SCC(=O)Nc1ccc(C)cc1 | 16.2* | -0.1 | -0.6 | 0.3 | 0.2 | -0.6 | -4.2
Cc1cccc(N2CCN(c3ccc(N4C(=O)CCCC4=O)cc3[N+](=O)[O-])CC2C)c1 (stereo not drawn) | 14.8* | -0.9 | 9.3 | 5.1 | -2.7 | -0.6 | 7.2
CCC(C)N(C(=O)COC(=O)CSc1ccc(C)c(C)c1)C1CCS(=O)(=O)C1 (stereo not drawn) | 15.3* | -3.0 | 3.1 | 11.8 | -1.2 | -0.4 | 0.1
COC(=O)CSc1nc2ccc(NC(=O)CSc3nnnn3Cc3ccccc3)cc2s1 | 2.3 | -1.4 | -10.2 | 8.8 | 3.8 | / | /
Cc1cc([N+](=O)[O-])c2[nH]c(C(=O)N/N=C/c3ccccc3C(=O)O)c(-c3ccccc3)c2c1 | 17.6* | -2.1 | -8.6 | 11.2 | 2.6 | -0.7 | -2.0
CCOC(=O)CNC(=S)N(CCCN1CCCC1)Cc1cccs1 | 29.2* | -1.3 | 1.5 | 9.0 | 0.4 | -0.5 | 9.7
Cc1cccc(C(C)C)c1NC(=O)COC(=O)CN1C(=O)C2CC=CCC2C1=O (stereo not drawn) | 20.5* | -3.4 | 0.9 | 18.1 | 1.4 | -0.1 | 5.9
O=C(Nc1nnc(C2CC2)s1)c1cccc(S(=O)(=O)N2CC(c3ccccc3)CC2=O)c1 (stereo not drawn) | 17.1* | 0.6 | 4.8 | -3.0 | -1.7 | -0.6 | -6.4
COc1ccc2oc(C(=O)Nc3nc4ccccc4[nH]3)c(C)c2c1 | 148.8* | 2.0 | -12.8 | -10.8 | 4.7 | -0.3 | 55.9*
Cc1cc(C)c(C(=O)N2CCCC(CNS(=O)(=O)N(C)C)C2)o1 (stereo not drawn) | -6.7 | -3.3 | -7.1 | 16.9 | -1.6 | / | /
CC(C)c1nc2sc3c(=S)nc[nH]c3c2c2c1CCC2 | 15.8* | 1.0 | -18.5 | -5.2 | 6.2 | -0.6 | -0.9
CCOC(=O)[C@@H]1[C@H]2COc3cc(OC)ccc3[C@@H]2N2C(=O)N(c3ccc(F)cc3)C(=O)[C@@]12C | -5.2 | -0.7 | 0.6 | 4.1 | 1.4 | / | /

Screening data (PubChem BioAssay)
